Rows were chosen to be rich in hits. Some 10% of all compounds tested hit in one or more screens of this group.
hNpr1 antagonist: human Npr1 receptor antagonism; HEK293 hNpr1 GloSensor cGMP, ANP-stimulated luminescence; Potency, µM (doses to about 46.3 µM), for the others: at the top dose activity change, negative = inhibition, actives largely listed as inhibitors; 1.6% of 76,000 active; AID 1347048; calls by dose curve; also: nearly all actives have a fitted effect of over 60% in size
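HEK293 cells stably expressing human Npr1 and cGMP GloSensor pGS-40F, loaded 2 h with 2% GloSensor reagent, given compound 30 min at room temperature. Luminescence read before and 20 min after 0.1 nM hNppA.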
NIH3T3 tox: NIH 3T3 cell cytotoxicity | NIH 3T3 viability, CellTiter-Glo ATP luminescence, 48-72 h | Potency, µM (top dose mostly 96.7 µM), inactives show at the highest dose activity change, negative = cytotoxicity, usual class: inhibitors | 4.3% of 94,000 active | AID 1345082; also: nearly all actives have a fitted effect of over 55% in size
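ATP-dependent luminescence (CellTiter-Glo) served as the viability signal for NIH 3T3 cells treated with compound for 48 or 72 hr at 37 °C.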
HEK293 tox: HEK 293 cell cytotoxicity | Potency, µM (doses to about 115 µM), without a hit: top-dose activity change, negative = cytotoxicity, hits mostly inhibitors | 6.6% of 94,000 active | AID 1345083 | HEK 293 viability, ATP luminescence (CellTiter-Glo), 48-72 h; also: nearly all actives have a fitted effect of over 60% in size
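Luminescence from cellular ATP, measured with CellTiter-Glo, indicates HEK 293 viability. Cells plated at 250 cells/well are treated with compound for 48 or 72 hr at 37 degree Celsius before reagent addition.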
GPT2 inh: blocks human glutamate pyruvate transaminase 2. Q8TD30. Recombinant GPT2, coupled pyruvate oxidase/HRP Amplex Red fluorescence. Potency, µM (series often up to 57.7 µM), for the others: at the top dose activity change, negative = inhibition, usual class: inhibitors. 0.25% of 100,000 active. AID 1671188; also: nearly all actives have a fitted effect of over 60% in size
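Inhibition is scored from Amplex Red fluorescence generated when pyruvate oxidase and HRP act on pyruvate released by GPT2. Reactions contain 10ng/uL enzyme, 250uM a-KG and 2mM L-alanine and run 30 min at room temperature.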
Luciferase inh: blocks purified firefly luciferase enzyme activity; AID 1347043; P08659; purified P. pyralis luciferase, luminescence, biochemical; Potency, µM (top dose mostly 115 µM), actives largely listed as inhibitors; 2.5% of 76,000 active; also: nearly all actives have a fitted effect of over 65% in size
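Luminescence read by CCD imaging after purified firefly luciferase (10nM final) was added to substrate buffer holding 10uM D-luciferin and 10uM ATP, pH 7.5, pre-dosed with compound.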
* hit, by the source's call; i = inactive; ? = inconclusive; . = no result shown; [ ] = another dose, or the depositor's remark. Unless noted, calls follow the shape of the dose curve; as a rule, active = well fitted curve in the direction sought with a large enough effect; inconclusive = small, poorly fitted or top-dose-only effect, or another doubt; inactive = no such curve, though single readings can be large; an effect the other way counts as inactive or inconclusive. % is scaled to controls: 0 for no effect and ±100 for the full control effect; potency is read from the fitted curve at half-maximal effect.

SMILES | hNpr1 antagonist | NIH3T3 tox | HEK293 tox | GPT2 inh | Luciferase inh
Cc1cc(-c2cc3c(ccn3C(C)C)c(C(=O)NCc3c(C)cc(C)[nH]c3=O)n2)ccn1 | -8%[70.6 µM] | 45µM* | 45µM* | 2%[88.5 µM] | i
Cn1ccnc1CN1CCOC[C@H]1c1ncc(-c2cccc(Cl)c2)[nH]1 | -5%[70.6 µM] | ? | ? | -11%[88.5 µM] | i
COc1ccc(OCc2cc(C(=O)NC(C)CCO)n[nH]2)c(Cl)c1 (centres undefined) | -1% | -26% | -13% | 3% | ?
COc1ccc(C(=O)N[C@H]2C[C@H]3C(=O)Nc4ccc(-c5cccs5)cc4C(=O)N3C2)cc1 | -22% | -22% | ? | 4% | i
CC1(C(=O)N2CCC(c3ccccc3)CC2)COCc2cnc(Nc3ccccc3)nc21 (centres undefined) | ? | 45µM* | 63µM* | -20%[88.5 µM] | i
COc1cccc(-c2ccc(C(=O)NCCN[S+](C)(=O)[O-])cc2)c1 | . | -25% | -37% | . | .
CCN1c2cc(C(=O)Nc3ccc(Cl)c(F)c3)ccc2C(=O)N2CCCCC21 (centres undefined) | -14% | ? | 35µM* | i | i
Cc1cccc(CN2CCCCCNC(=O)CC2c2ccccc2)c1 (centres undefined) | -17% | 40µM* | ? | -14% | i
COCCCn1c(=O)c(C(=O)NCc2ccc(F)cc2)nc2cccnc21 | . | -19% | 4% | ? | .
CC(=O)Nc1cccc(-c2cnc3n[nH]c(-c4sccc4C)c3n2)c1 | ? | ? | 32µM* | -3%[88.5 µM] | ?
O=C(Nc1cc(-c2ccncc2)nn1-c1ccccc1)c1ccc(C(F)(F)F)cc1 | . | 32µM* | ? | 2% | .
CC1=C[C@@H](CNCc2ccncc2)[C@H](C(C)C)C[C@H]1Cc1nnc(-c2ccc([N+](=O)[O-])cc2)o1 | -6% | ? | 40µM* | 3% | i
COc1ccc(-c2nc(C(C)C)nc3c2CCN(C(=O)c2ccc(C(F)(F)F)cc2)CC3)cc1 | -15% | 28µM* | 32µM* | -12% | i
CC(C)C(=O)Nc1cc(C2CC2)nn1C | . | -12%[174 µM] | i | 2%[88.5 µM] | .
CN(C)C(=O)N1CCC[C@@H]1C(=O)N1CCC(N2CCOC2=O)CC1 | . | -10%[138 µM] | -3%[172 µM] | i | .
COc1ccc(-c2ccnc3nc(Cc4ccc(F)cc4)nn23)c(F)c1 | -14% | ? | 25µM* | i | i
CCC1=C(C(=O)OC)C(c2ccccc2Cl)N2C(CC(=O)NCC3CC3)=CSC2=N1 (centres undefined) | ? | -26% | ? | ? | i
C[S+](=O)([O-])NC1CCN(Cc2cccc(-c3cccs3)c2)CC1 | . | ? | ? | 4% | .
Cn1c(C(=O)NCC2CC2)nc2nc(-c3ccccc3)c(Cl)cc21 | . | ? | -6%[172 µM] | 4%[88.5 µM] | i
COc1ccc(CNC(=O)N2CCC(c3noc(-c4cccnc4)n3)C2)cc1 (centres undefined) | 3% | -16% | -21% | i | i
Cc1nn(-c2ccccc2)c2c1C(C(C)C)N(C1CCCN([S+](=O)([O-])c3ccccc3)C1)C2=O (centres undefined) | . | -13% | ? | . | .
O=C(C[C@@H]1CCNC[C@@H]1Cc1cc(CC2CCCCC2)on1)NCc1cccnc1 | 0%[70.6 µM] | ? | 2%[172 µM] | 4%[88.5 µM] | i
Cc1ccc(C(=O)N2CCC(n3cc(-c4nc(-c5ccccc5)no4)nn3)C2)cc1C (centres undefined) | 2µM* | ? | 45µM* | i | 32µM*
CCOc1ccc(NC(=O)Cn2cccc2-c2nc(-c3ccccc3)no2)cc1 | -4% | ? | 28µM* | -4% | i
COc1ccccc1CN1CC(CNC(=O)Nc2ccccc2)C2(C1)CN(c1ccccc1)C2 (centres undefined) | -15% | ? | 79µM* | -14% | i
